Screens as filed in PubChem.
PP5 inh = blocks human protein phosphatase 5 activity. purified PP5c, OMFP substrate fluorescence. 0.18% of 320,000 active. P53041. inhibition, % at 6.7 µM;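 active means inhibition above the campaign's mean inhibition across all tested compounds plus 3 SD, cut at about 9.5% in these data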
PP1 inh = blocks human PP1-alpha phosphatase, a PP5 counter-screen; 0.9% of 320,000 active; purified PP1alpha, OMFP fluorescence; P62136; inhibition, % at 6.7 µM;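 active means inhibition above the mean inhibition of all tested compounds plus 3 SD, computed separately for each screening campaign, cut at about 15% in these data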
Rpn11 inh = blocks the human proteasome subunit Rpn11; 0.59% of 360,000 active; inhibition, % at 20 µM; human 26S proteasome, Ub4-pepOG fluorescence polarization; 20S core pre-blocked with epoxomicin;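 active means inhibition at 20 µM, scaled to each plate's controls, above about 33%, limit read from the data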
NadD block = inhibitors of Staphylococcus aureus NadD; 0.78% of 360,000 active; purified NadD enzyme, colorimetric absorbance read-out; inhibition, % at 20 µM; AID 602399; in the data active means inhibition above about 26%
PREPL inh = inhibitors of human prolyl oligopeptidase-like enzyme PREPL; Q4J6C6; recombinant PREPL, fluorescence polarization activity-based probe; inhibition, % at 5.96 µM; 0.68% of 320,000 active
Target sequence (Q4J6C6 whole entry, looked up): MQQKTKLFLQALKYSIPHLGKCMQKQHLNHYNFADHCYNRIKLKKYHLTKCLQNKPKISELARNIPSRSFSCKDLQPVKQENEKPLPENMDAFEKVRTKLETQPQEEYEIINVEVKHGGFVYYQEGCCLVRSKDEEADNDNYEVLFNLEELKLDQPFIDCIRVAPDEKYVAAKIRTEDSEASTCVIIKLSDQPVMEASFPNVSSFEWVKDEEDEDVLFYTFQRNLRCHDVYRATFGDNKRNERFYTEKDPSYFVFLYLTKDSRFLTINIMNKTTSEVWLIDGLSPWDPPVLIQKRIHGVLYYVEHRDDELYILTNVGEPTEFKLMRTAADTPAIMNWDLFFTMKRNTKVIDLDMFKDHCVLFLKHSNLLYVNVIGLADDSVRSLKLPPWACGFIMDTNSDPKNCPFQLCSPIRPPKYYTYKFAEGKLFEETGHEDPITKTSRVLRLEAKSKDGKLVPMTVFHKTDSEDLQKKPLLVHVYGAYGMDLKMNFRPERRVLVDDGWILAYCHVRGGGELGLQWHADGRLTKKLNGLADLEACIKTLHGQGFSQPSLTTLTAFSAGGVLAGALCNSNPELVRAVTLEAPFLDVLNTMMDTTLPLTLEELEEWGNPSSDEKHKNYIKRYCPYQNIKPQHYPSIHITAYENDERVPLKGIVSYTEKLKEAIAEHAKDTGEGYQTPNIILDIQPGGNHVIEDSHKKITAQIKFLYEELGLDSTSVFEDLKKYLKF
PREPL inh cf = confirmation of human PREPL enzyme inhibitors; shares compounds with PREPL inh; recombinant PREPL, fluorescence polarization activity probe; inhibition, % at 5.96 µM; 67% of 2,000 active; AID 2803
A number is an active result; – = inactive; · = no result given. This is a sample that favours compounds with a hit; in the whole collection about 2.4% have one here. Unless noted, no stated cut-off is given here; in the data, active means inhibition above about 43%; inactive means the rest.

SMILES	PP5 inh	PP1 inh	Rpn11 inh	NadD block	PREPL inh	PREPL inh cf
Cc1cc(OCC(=O)Nc2ccc(N3CCN(C)CC3)cc2)ccc1Cl	–	–	–	–	70.4	55.8
O=[N+]([O-])c1ccc(S(=O)(=O)Nc2ccc(-c3ccc(N4CCCC4)nn3)cc2)cc1	–	–	–	–	–	·
O=C(O)c1ccccc1NS(=O)(=O)c1ccc2c3c(cccc13)C(=O)N2	–	–	–	–	–	·
O=C(C1CCCN(S(=O)(=O)c2cccc3nonc23)C1)N1CCN(c2ccccc2Cl)CC1 (stereo not drawn)	–	–	–	–	47	–
COC(=O)c1cccc(CN2C(=O)C(C)Sc3cc(Cl)ccc32)c1 (stereo not drawn)	·	·	–	–	·	·
CCOC(=O)c1sc(N/N=C/c2cc(Br)c(O)c(OC)c2)nc1C	–	–	–	–	44	48
Fc1ccccc1Cc1noc(CN(Cc2ccccn2)CC2CCCO2)n1 (stereo not drawn)	–	–	–	–	51	–
O=C(NCC1CC1)c1ccc(-c2cn[nH]c2)c2ccoc12	·	·	–	–	·	·
O=C(NCC1COc2ccccc2O1)C1CCN(S(=O)(=O)c2ccc(Cl)cc2)CC1 (stereo not drawn)	–	–	–	–	–	·
COc1ccc(N2CCN(C(=O)CN3C(=O)NC(C)(c4ccc5ccccc5c4)C3=O)CC2)cc1 (stereo not drawn)	–	–	–	–	57	53
CCC1CCc2sc(C(=O)NCC(c3ccc(OC)cc3)N3CCCC3)cc2C1 (stereo not drawn)	–	–	–	–	–	·
COc1cc(OC)cc(C(=O)NCC(=O)OCc2ccc(Cl)c(Cl)c2)c1	–	–	–	–	–	·
CN(C)c1ccc(NC(=O)c2ccc(Cn3cc([N+](=O)[O-])cn3)cc2)cc1	–	–	–	–	48.1	57.4
CCCc1c(C(=O)N/N=C/C=C/c2ccccc2)nnn1-c1nonc1N	·	·	–	–	·	·
COc1ccc(/C=C2\C(=N)N3N=C(CC(=O)N4CCOCC4)SC3=NC2=O)cc1	–	–	–	–	–	·
CC(C)(C)OC(=O)NCCCCCNC(=O)c1ncn2c1c(=O)[nH]c1ccccc12	·	·	–	–	·	·
CC(C)(C)c1ccc(C(=O)NNc2cc(N3CCCCC3)nc(N3CCCCC3)n2)cc1	–	–	–	–	–	·
C#CCOCCOCCOCCNc1nc(N2CCN(C(=O)[C@H](Cc3ccc(O)cc3)n3cc([C@@H](N)C(C)CC)nn3)CC2)nc(N2CCN(C(=O)[C@H](Cc3cc4ccccc4[nH]3)n3cc([C@@H](N)C(C)CC)nn3)CC2)n1 (stereo partly drawn)	–	17	–	34	47	–
COCc1cccc(-c2csc(C(O)c3ccccc3)n2)c1 (stereo not drawn)	·	·	–	–	·	·
O=C(Nc1cc(Cl)ccc1Cl)Nn1cnnc1	·	·	–	–	·	·
CCN1C(=O)[C@@H]2[C@@H](c3ccc(-c4ccc(F)cc4)cc3)N3CCC[C@@]3(C(=O)OC)[C@@H]2C1=O	–	–	–	–	–	·
CCOC(=O)N1CCN(S(=O)(=O)c2ccc(C(=O)Nc3sc4c(c3C(=O)OC)CCN(C)C4)cc2)CC1	–	–	–	–	–	·
Cc1c(/C=N/Nc2nc3ccccc3[nH]2)c2ccccc2n1C	–	–	–	–	45	–
CCCCNC(=O)c1ccc2nc(-c3ccco3)c(-c3ccco3)nc2c1	–	–	–	–	–	·
O=Cc1c(Nc2cccc(C(F)(F)F)c2)nc2ccccn2c1=O	–	–	–	–	–	·
SMILES	PP5 inh	PP1 inh	Rpn11 inh	NadD block	PREPL inh	PREPL inh cf
O=C1/C(=N\S(=O)(=O)c2cccs2)C([n+]2ccc(CCCc3ccccc3)cc2)=C([O-])c2ccccc21	–	–	–	–	69	70
COc1cc(C(=O)NC(=S)Nc2ccc(N3CCCC3)cc2)cc(OC)c1OC	–	–	–	–	69	46
CCCCCc1ccc(OCCCC[n+]2ccccc2)c(CCCCC)c1	–	–	–	–	–	·
O=[N+]([O-])c1cccc(COc2ncnc3cc([N+](=O)[O-])ccc23)c1	–	–	–	–	47.1	–
CNC[C@@H]1Oc2ccc(NC(=O)Nc3cccc4ccccc34)cc2C(=O)N([C@@H](C)CO)C[C@@H]1C	·	·	·	·	50	46
CNC[C@H](Cc1cccc2ccccc12)NC[C@H](CCSC)NCC1CCC(C(C)(C)C)CC1 (stereo partly drawn)	·	·	·	·	43.5	–
CCN(CC)c1ccc(-c2sc(Nc3ccccc3)n[n+]2-c2ccc(F)cc2)cc1	–	17	·	–	54	66
CC(=O)N1CCN(c2ccc(NCc3ccc(Br)o3)cc2)CC1	–	–	–	–	44	45
CSc1ccc2c(c1)N(CCC1CCCCN1C)c1ccccc1S2 (stereo not drawn)	–	–	–	–	48	51
CC1(C)CC(=O)c2c(O)cc(OCC(=O)N3CCN(c4ccc(F)cc4)CC3)cc2O1	–	–	–	–	–	·
Cc1noc(C)c1S(=O)(=O)Nc1ccc2c(c1)C(=O)N([C@H](C)CO)C[C@H](C)[C@@H](CN(C)C(=O)Nc1ccc(C(F)(F)F)cc1)O2	·	·	–	–	55	50
